Assay results published in PubChem BioAssay (NCI).
The panel holds about 79,000 compounds, 15% with a hit somewhere; the sample as a whole holds those more often. The source made the active and inactive calls. Rule as the data show it: active = growth inhibition above about 70%; inactive = the rest.

Legend:
[1] = NCI Yeast Anticancer Drug Screen. Data for the rad52 strain (AID 147);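 also: 0% = growth of vehicle-treated control cultures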; details: S. cerevisiae rad52 mutant growth inhibition, stronger effect = higher value
Outline: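 Genetically altered yeast (DNA damage repair defect) treated with compound; inhibition calculated relative to vehicle.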

[2] = NCI Yeast Anticancer Drug Screen. Data for the wt1 strain (AID 149);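 also: 0% = growth of vehicle-treated wt1 cultures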; details: S. cerevisiae wt1 strain (SPY 50644) growth inhibition, stronger effect = higher value
Outline: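 Vehicle-normalised growth inhibition; strain wt1; compound exposure.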

[3] = NCI Yeast Anticancer Drug Screen. Data for the rad50EPP+ strain (AID 151);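 also: 0% = growth of vehicle-treated control cultures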; details: S. cerevisiae rad50 mutant strain, stronger effect = higher value
Outline: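 Strain rad50EPP+; compound exposure; % growth inhibition vs vehicle.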

[4] = NCI Yeast Anticancer Drug Screen. Data for the rad50 strain (AID 155);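 also: 0% = growth of vehicle-only cultures of the same strain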; details: S. cerevisiae rad50 strain growth inhibition, stronger effect = higher value
Outline: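 A DNA repair-deficient yeast mutant serves as the test organism; compound-induced growth inhibition is calculated against vehicle-treated cells.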

[5] = NCI Yeast Anticancer Drug Screen. Data for the mec2-1 strain (AID 157); details: S. cerevisiae mec2-1 strain, stronger effect = higher value
Outline: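 Cells of the genetically defined mec2-1 yeast strain are incubated with test compound. Inhibition of growth is calculated against vehicle-treated controls.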

[6] = NCI Yeast Anticancer Drug Screen. Data for the rad14 strain (AID 159);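 also: 0% = growth of vehicle-treated control cultures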; details: S. cerevisiae rad14 strain growth inhibition, stronger effect = higher value
Outline: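 Vehicle-treated cultures served as the baseline for growth inhibition of a DNA repair-mutant yeast strain exposed to each compound.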

[7] = NCI Yeast Anticancer Drug Screen. Data for the sgs1 mgt1 strain (AID 161);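 also: 0% = growth of cultures given vehicle only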; details: S. cerevisiae sgs1 mgt1 strain, stronger effect = higher value
Outline: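 Read-out: growth inhibition vs vehicle controls. Cells: mutant yeast strain deficient in DNA damage repair.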

[8] = NCI Yeast Anticancer Drug Screen. Data for the CLN2oe strain (AID 163);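 also: 0% = growth of vehicle-only control cultures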; details: S. cerevisiae CLN2oe strain, stronger effect = higher value
Outline: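 Strain altered in cell-cycle control, incubated with compound; growth compared to solvent-treated controls.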

[9] = NCI Yeast Anticancer Drug Screen. Data for the bub3 strain (AID 167); details: S. cerevisiae bub3 mutant strain, stronger effect = higher value
Outline: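 Inhibition values come from growth of compound-treated mutant yeast normalised to vehicle-treated controls.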

[10] = NCI Yeast Anticancer Drug Screen. Data for the wt2 strain (AID 169);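 also: 0% = growth of vehicle-treated yeast cultures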; details: S. cerevisiae wt2 strain growth inhibition, stronger effect = higher value
Outline: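 Steps: yeast strain treated with compound; growth recorded; inhibition calculated relative to cultures given vehicle alone.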

[11] = NCI Yeast Anticancer Drug Screen. Data for the mlh1 strain (AID 171);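 also: 0% = growth of vehicle-treated control cultures of the same strain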; details: S. cerevisiae mlh1 strain growth inhibition, stronger effect = higher value
Outline: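 Yeast screen: mutant strain plus compound, growth scored against vehicle control wells.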

[12] = NCI Yeast Anticancer Drug Screen. Data for the sgs1 strain (AID 173);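 also: 0% = growth of vehicle-only control cultures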; details: S. cerevisiae sgs1 mutant, stronger effect = higher value
Outline: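 Inhibition of yeast growth served as the measure. The mutant strain was treated with each compound, and growth was normalised to cultures receiving vehicle alone.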

[13] = NCI Yeast Anticancer Drug Screen. Data for the mlh1 rad18 strain (AID 175); details: S. cerevisiae mlh1 rad18 strain growth inhibition, stronger effect = higher value
Outline: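 Compound-treated yeast growth, normalised to vehicle controls. Strain bears defined DNA repair mutations.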

[14] = NCI Yeast Anticancer Drug Screen. Data for the rad18 strain (AID 177); details: S. cerevisiae rad18 mutant growth inhibition, stronger effect = higher value
Outline: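 Inhibition values reflect reduced yeast growth compared with vehicle-treated controls, using a strain engineered with a DNA damage repair defect.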

[15] = NCI Yeast Anticancer Drug Screen. Data for the mgt1 strain (AID 153); details: S. cerevisiae mgt1 mutant growth inhibition, stronger effect = higher value
Outline: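 Read-out: yeast growth inhibition vs vehicle control. Strain mgt1, drawn from a panel altered in DNA damage repair or cell cycle control.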

[16] = NCI Yeast Anticancer Drug Screen. Data for the cln2 rad14 strain (AID 165);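 also: 0% = growth equal to vehicle treated cultures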; details: S. cerevisiae cln2 rad14 strain, stronger effect = higher value
Outline: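 The screen exposed genetically defined yeast (cln2 rad14) to test compounds and scored growth inhibition relative to vehicle-treated controls.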

[17] = at 5.0 µM (retest, dose inferred, filed as 0.5)
[18] = at 50.0 µM (retest, dose inferred, filed as 5.0)

Measured: growth inhibition

CC[C@]1(O)CC(OC2CC(N(C)C)C(O)C(C)O2)c2c(cc3c(c2O)C(=O)c2c(O)cccc2C3=O)[C@@H]1C(=O)OC (stereo partly specified)
active: [1]; at 3.7 µM 77% | [1]; at 11.0 µM 86% | [1]; at 33.0 µM 94% | [1]; at 100.0 µM 96% | [2]; at 33.0 µM 91% | [2]; at 100.0 µM 96% | [3]; at 33.0 µM 70% | [3]; at 100.0 µM 89% | [4]; at 3.7 µM 75% | [4]; at 11.0 µM 87% | [4]; at 33.0 µM 96% | [4]; [18] 95% | [4]; at 50.0 µM 91.6% | [4]; at 100.0 µM 97% | [5]; at 33.0 µM 79% | [5]; [18] 95% | [5]; at 50.0 µM 93% | [5]; at 100.0 µM 95% | [6]; at 33.0 µM 81% | [6]; at 100.0 µM 96% | [7]; [18] 96% | [7]; at 50.0 µM 93% | [8]; at 33.0 µM 89% | [8]; at 100.0 µM 95% | [9]; at 33.0 µM 93% | [9]; [18] 97% | [9]; at 50.0 µM 92% | [9]; at 100.0 µM 98% | [10]; at 33.0 µM 95% | [10]; at 100.0 µM 97% | [11]; at 33.0 µM 90% | [11]; at 100.0 µM 96% | [12]; at 33.0 µM 92% | [12]; at 100.0 µM 96% | [13]; [18] 95% | [13]; at 50.0 µM 91% | [14]; at 33.0 µM 95% | [14]; at 100.0 µM 97%
inactive: [1]; at 1.2 µM 31% | [2]; at 1.2 µM -2% | [2]; at 3.7 µM -4% | [2]; at 11.0 µM -1% | [3]; at 1.2 µM 6% | [3]; at 3.7 µM 12% | [3]; at 11.0 µM 40% | [4]; at 1.2 µM 33% | [4]; [17] 50% | [5]; at 1.2 µM -16% | [5]; at 3.7 µM -14% | [5]; [17] 4% | [5]; at 11.0 µM 7% | [6]; at 1.2 µM -12% | [6]; at 3.7 µM -18% | [6]; at 11.0 µM 0% | [7]; [17] 36% | [8]; at 1.2 µM -37% | [8]; at 3.7 µM -6% | [8]; at 11.0 µM 12% | [9]; at 1.2 µM 33% | [9]; at 3.7 µM 32% | [9]; [17] 21% | [9]; at 11.0 µM 36% | [10]; at 1.2 µM -6% | [10]; at 3.7 µM -6% | [10]; at 11.0 µM 41% | [11]; at 1.2 µM -4% | [11]; at 3.7 µM 6% | [11]; at 11.0 µM 9% | [12]; at 1.2 µM -8% | [12]; at 3.7 µM -2% | [12]; at 11.0 µM 14% | [13]; [17] 22% | [14]; at 1.2 µM 6% | [14]; at 3.7 µM -9% | [14]; at 11.0 µM 2%

O=C1c2ccccc2C(=O)C(Cl)C1Cl (stereo unspecified)
inactive: [1]; at 1.2 µM 1% | [1]; at 3.7 µM 15% | [2]; at 1.2 µM 7% | [2]; at 3.7 µM 18% | [3]; at 1.2 µM 7% | [3]; at 3.7 µM 36% | [15]; at 1.2 µM 7% | [15]; at 3.7 µM 13% | [4]; at 1.2 µM 5% | [4]; at 3.7 µM 36% | [4]; [17] 29% | [5]; at 1.2 µM 9% | [5]; at 3.7 µM 22% | [5]; [17] 34% | [7]; [17] 33% | [8]; at 1.2 µM 4% | [8]; at 3.7 µM 10% | [16]; [17] 10% | [9]; at 1.2 µM 13% | [9]; at 3.7 µM 35% | [10]; at 1.2 µM 9% | [10]; at 3.7 µM 24% | [11]; at 1.2 µM 1% | [11]; at 3.7 µM 4% | [12]; at 1.2 µM 4% | [12]; at 3.7 µM 15% | [13]; [17] 21% | [14]; at 1.2 µM 1% | [14]; at 3.7 µM 10%
active: [1]; at 11.0 µM 88% | [1]; at 33.0 µM 99% | [1]; at 100.0 µM 98% | [2]; at 11.0 µM 72% | [2]; at 33.0 µM 99% | [2]; at 100.0 µM 99% | [3]; at 11.0 µM 98% | [3]; at 33.0 µM 99% | [3]; at 100.0 µM 98% | [15]; at 11.0 µM 99% | [15]; at 33.0 µM 99% | [15]; at 100.0 µM 99% | [4]; at 11.0 µM 98% | [4]; at 33.0 µM 99% | [4]; [18] 99% | [4]; at 50.0 µM 99.2% | [4]; at 100.0 µM 99% | [5]; at 11.0 µM 90% | [5]; at 33.0 µM 99% | [5]; [18] 99% | [5]; at 50.0 µM 99.4% | [5]; at 100.0 µM 99% | [7]; [18] 99% | [7]; at 50.0 µM 99.5% | [8]; at 11.0 µM 71% | [8]; at 33.0 µM 99% | [8]; at 100.0 µM 98% | [16]; [18] 99% | [16]; at 50.0 µM 99.1% | [9]; [17] 88% | [9]; at 11.0 µM 98% | [9]; at 33.0 µM 99% | [9]; [18] 99% | [9]; at 50.0 µM 99.3% | [9]; at 100.0 µM 99% | [10]; at 11.0 µM 82% | [10]; at 33.0 µM 99% | [10]; at 100.0 µM 99% | [11]; at 11.0 µM 93% | [11]; at 33.0 µM 99% | [11]; at 100.0 µM 99% | [12]; at 11.0 µM 89% | [12]; at 33.0 µM 99% | [12]; at 100.0 µM 99% | [13]; [18] 99% | [13]; at 50.0 µM 99.3% | [14]; at 11.0 µM 91% | [14]; at 33.0 µM 99% | [14]; at 100.0 µM 99%

CC1CN1C1=C(Cl)C(=O)C(N2CC2C)=C(Cl)C1=O (stereo unspecified)
active: [1]; at 33.0 µM 97% | [1]; at 100.0 µM 97% | [2]; at 33.0 µM 81% | [2]; at 100.0 µM 97% | [3]; at 33.0 µM 94% | [3]; at 100.0 µM 97% | [4]; at 11.0 µM 79% | [4]; at 33.0 µM 97% | [4]; [18] 95% | [4]; at 100.0 µM 98% | [5]; at 33.0 µM 92% | [5]; [18] 93% | [5]; at 100.0 µM 98% | [6]; at 33.0 µM 97% | [6]; at 100.0 µM 98% | [7]; [18] 96% | [16]; [18] 82% | [9]; at 33.0 µM 86% | [9]; [18] 93% | [9]; at 100.0 µM 95% | [10]; at 33.0 µM 96% | [10]; at 100.0 µM 98% | [11]; at 100.0 µM 97% | [12]; at 11.0 µM 78% | [12]; at 33.0 µM 97% | [12]; at 100.0 µM 97% | [13]; [18] 97%
inactive: [1]; at 1.2 µM 22% | [1]; at 3.7 µM 40% | [1]; at 11.0 µM 64% | [2]; at 1.2 µM 0% | [2]; at 3.7 µM -4% | [2]; at 11.0 µM 12% | [3]; at 1.2 µM 8% | [3]; at 3.7 µM 21% | [3]; at 11.0 µM 47% | [4]; at 1.2 µM 16% | [4]; at 3.7 µM 27% | [4]; [17] 19% | [4]; at 50.0 µM 46% | [5]; at 1.2 µM 2% | [5]; at 3.7 µM 1% | [5]; [17] 15% | [5]; at 11.0 µM 6% | [5]; at 50.0 µM 18.8% | [6]; at 1.2 µM 22% | [6]; at 3.7 µM 37% | [6]; at 11.0 µM 50% | [7]; [17] 39% | [7]; at 50.0 µM 69.3% | [8]; at 1.2 µM 0% | [8]; at 3.7 µM -8% | [8]; at 11.0 µM -7% | [8]; at 33.0 µM 27% | [8]; at 100.0 µM 54% | [16]; [17] -3% | [16]; at 50.0 µM 10.3% | [9]; at 1.2 µM 18% | [9]; at 3.7 µM 15% | [9]; [17] 23% | [9]; at 11.0 µM 29% | [9]; at 50.0 µM 45.4% | [10]; at 1.2 µM -6% | [10]; at 3.7 µM 3% | [10]; at 11.0 µM 43% | [11]; at 1.2 µM -1% | [11]; at 3.7 µM -1% | [11]; at 11.0 µM 24% | [11]; at 33.0 µM 64% | [12]; at 1.2 µM 22% | [12]; at 3.7 µM 37% | [13]; [17] 59% | [13]; at 50.0 µM 69.1%
